# Reference: PubChem BioAssay (Tox21)
# Values joined by “and” are separate entries in the source; they are usually repeats but may differ in a detail not shown here. Equal values may be shown once. Results filed as inconclusive are left out. Entries that show only a call come without a potency. Active and inactive are the calls of the source. Calls come from the whole dose curve; as a rule, active = well fitted curve in the direction sought with a large enough effect in the repeat runs; inconclusive = weak or mixed curves; inactive = no such curve, though single readings can be large; an effect the other way counts as inactive or inconclusive.
# Test system: not listed separately
# Experiment: qHTS assay to identify small molecule antagonists of the retinoid-related orphan receptor gamma (ROR-gamma) signaling pathway - cell viability counter screen (AID 1159520)
# Details: Tet-on RORgamma CHO cells viability, ATP luminescence, 16 h; series mostly up to 92.4 µM; activity, negative = cytotoxicity: at the top concentration
# Procedure, shortened: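 Tet-on ROR gamma CHO cells were given compounds for 2 hr, then doxycycline hyclate at 1 uM final, and incubated 16 hr at 37 C. Viability was measured as ATP content by CellTiter-Glo luminescence.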
# Note: nearly all actives have a fitted effect of over 50% in size.
# Potency is the fitted concentration of half-maximal effect.
Compound,Potency,"activity, negative = cytotoxicity"
[N-]=[N+]=[N-],inactive,–
Cc1[nH]c(=O)n(C(C)(C)C)c(=O)c1Cl,inactive,–
COC(=O)NC(=S)Nc1ccccc1NC(=S)NC(=O)OC,inactive,–
CCCCN(CCCC)SN(C)C(=O)Oc1cccc2c1OC(C)(C)C2,62.1 µM (active),–
O=[N+]([O-])c1ccccc1,inactive,–
C=CC(N)=O,inactive,–
c1ccc2c(c1)Oc1ccccc1O2,inactive,–
c1ccc(-c2ccccc2)cc1,inactive,–
CCC12COCN1COC2,inactive,–
Clc1ccccc1Cl,inactive,–
CNC(=O)Oc1ccccc1OC(C)C,inactive,–
CC1OC(C)OC(C)O1 (centres undefined),inactive,–
CCCN(CCC)c1c([N+](=O)[O-])cc(C(F)(F)F)cc1[N+](=O)[O-],inactive,–
COP(N)(=O)SC (centres undefined),inactive,–
COC(=O)NS(=O)(=O)c1ccc(N)cc1,inactive,–
CN1C(=O)CN=C(c2ccccc2)c2cc(Cl)ccc21,inactive,–
CC(Oc1ccc(Cl)cc1Cl)C(=O)O (centres undefined),inactive,–
O=C1CCCN1,inactive,–

Compound,Potency,"activity, negative = cytotoxicity"
CN(N=O)c1ccccc1,inactive,–
Cc1ccc(N)cc1N,inactive,–
Nc1ccc(Br)cc1,inactive,–
OC(O)C(Cl)(Cl)Cl,inactive,–
CCCCN(CC)C(=O)SCCC,inactive,–
C=C(C)CCl,inactive,–
CN(C)CCO,inactive,–
O=c1[nH]c2ccccc2c(=O)o1,inactive,–
CC(C)OC(=O)Nc1ccccc1,inactive,–
CON(C)C(=O)Nc1ccc(Cl)c(Cl)c1,inactive,–
Nc1ccc(Oc2ccc(N)cc2)cc1,inactive,–
O=c1n(Cl)c(=O)n(Cl)c(=O)n1Cl,inactive,–
CCOP(OCC)OCC,inactive,–
Clc1ccc(Cl)cc1,inactive,–
CC(C)(C)OOC(=O)c1ccccc1,inactive,–
COc1ccc2c3c1O[C@H]1[C@@H](O)C=C[C@H]4[C@@H](C2)N(C)CC[C@@]341,–,-5.55% (inactive)
CCCC1COC(Cn2cncn2)(c2ccc(Cl)cc2Cl)O1 (centres undefined),inactive,–
CC(=O)C=C(C)C,inactive,–

# Target: Nuclear receptor ROR-gamma (Homo sapiens) (UniProt P51449)
# Experiment: qHTS assay to identify small molecule antagonists of the retinoid-related orphan receptor gamma (ROR-gamma) signaling pathway (AID 1159521;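 for activity change, negative = inhibition: CHO cells with doxycycline inducible ROR-gamma driving an RORE luciferase reporter; top concentration of the series differs between compounds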)
# Details: Tet-on RORgamma CHO cells, RORE-luciferase, 16 h; series mostly up to 92.4 µM; activity change, negative = inhibition: at the top concentration
# Procedure, shortened: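 Tet-on RORγ CHO cells carrying a ROR response element–luciferase reporter were pretreated with compounds for 2 h, then induced with 1 uM (final) doxycycline hyclate for 16 h at 37 C. Antagonism was read as decreased ONE-Glo luminescence.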
Compound,Potency,"activity change, negative = inhibition"
[N-]=[N+]=[N-],inactive,–
Cc1[nH]c(=O)n(C(C)(C)C)c(=O)c1Cl,inactive,–
COC(=O)NC(=S)Nc1ccccc1NC(=S)NC(=O)OC,inactive,–
CCCCN(CCCC)SN(C)C(=O)Oc1cccc2c1OC(C)(C)C2,22 µM (active) and 30.6 µM (active),–
O=[N+]([O-])c1ccccc1,inactive,–
C=CC(N)=O,inactive,–
c1ccc2c(c1)Oc1ccccc1O2,inactive,–
c1ccc(-c2ccccc2)cc1,inactive,–
CCC12COCN1COC2,inactive,–
Clc1ccccc1Cl,inactive,–
CNC(=O)Oc1ccccc1OC(C)C,–,0.0971% (inactive)
CC1OC(C)OC(C)O1 (centres undefined),inactive,–
CCCN(CCC)c1c([N+](=O)[O-])cc(C(F)(F)F)cc1[N+](=O)[O-],inactive,–
COP(N)(=O)SC (centres undefined),–,12.4% (inactive)
COC(=O)NS(=O)(=O)c1ccc(N)cc1,inactive,–
CN1C(=O)CN=C(c2ccccc2)c2cc(Cl)ccc21,inactive,–
CC(Oc1ccc(Cl)cc1Cl)C(=O)O (centres undefined),inactive,–
O=C1CCCN1,–,3.13% (inactive)
